According to the supplement of paper PMC3334620:
Whole data set: some 33,000 sequences, median “E-score (-0.5 to 0.5)” near -0.015, cut for the highest 2% near 0.3. Only a selection was taken, and the highest values are over-represented in it overall.

target: T1, Abf1 (UniProt P14164); test: PBM E-score (8-mer binding enrichment) (E-score (-0.5 to 0.5)); higher = stronger / more preferred TF binding; settings: protein concentration: 200 nM; construct: GST-full length
T1 sequence: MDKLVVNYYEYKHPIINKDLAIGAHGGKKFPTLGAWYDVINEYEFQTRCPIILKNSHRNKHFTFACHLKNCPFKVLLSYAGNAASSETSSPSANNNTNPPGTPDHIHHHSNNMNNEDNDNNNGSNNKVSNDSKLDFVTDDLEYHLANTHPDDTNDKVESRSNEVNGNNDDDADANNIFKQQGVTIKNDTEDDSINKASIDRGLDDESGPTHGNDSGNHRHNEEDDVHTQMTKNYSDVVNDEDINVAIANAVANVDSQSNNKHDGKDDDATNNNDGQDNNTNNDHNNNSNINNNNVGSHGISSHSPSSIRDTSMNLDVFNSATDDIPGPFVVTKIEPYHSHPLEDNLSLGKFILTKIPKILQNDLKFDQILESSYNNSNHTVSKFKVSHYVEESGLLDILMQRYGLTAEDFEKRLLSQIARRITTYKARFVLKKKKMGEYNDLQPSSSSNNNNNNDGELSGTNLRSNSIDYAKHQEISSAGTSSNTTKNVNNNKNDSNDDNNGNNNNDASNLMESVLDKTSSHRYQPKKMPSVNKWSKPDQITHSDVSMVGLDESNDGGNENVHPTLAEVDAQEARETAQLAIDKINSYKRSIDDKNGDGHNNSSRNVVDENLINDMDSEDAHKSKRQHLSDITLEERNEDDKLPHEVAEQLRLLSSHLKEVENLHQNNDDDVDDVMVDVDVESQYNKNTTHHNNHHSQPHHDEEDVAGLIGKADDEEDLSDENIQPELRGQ
How it was run: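 Universal all-10-mer Agilent arrays, fresh or stripped once, were converted to double-stranded form by primer extension. GST-tagged yeast transcription factors from PURExpress in vitro transcription/translation, full-length or DNA-binding domain only, were applied at about 100-200 nM and detected with fluorescent anti-GST. After masliner normalisation, the Universal PBM Analysis Suite scored each ungapped eight-base word together with its reverse complement by E-score.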

Sequence	PBM E-score
TGGGGCAA	-0.281
CGTACACA	0.318
TGGTACCA	-0.123
ATACCCCA	0.0583
GACCTGGC	-0.0415
ACTCCACC	0.032
ACATATCA	0.341
AGGATTGG	-0.0614
AAGGCTTA	-0.214
GAGTGACA	0.432
ACGCACGC	-0.0387
CGTCTCTC	0.162
ATCGTGCC	0.276
CATGATGC	0.123
CAGACTCA	-0.218
GGAGATGA	0.16
AATCGTCT	0.269
AGTGATGC	0.319
CGGCGTCA	-0.103
CAGGTAAG	-0.0344
CTCGTATA	0.241
CGAATGAC	0.312
AAATCACA	0.0176
AATATCGG	0.187
ACCCTTCA	-0.0788

Sequence	PBM E-score
TGCACGAA	0.368
CGGTGACG	0.235
AACCTGGC	-0.112
AGCACTTC	0.0874
GCGTGCAC	-0.0221
GTATATAA	0.286
CGCAAACC	-0.124
CAGTGACA	0.3
GTACGGTA	0.197
ATGTAGGG	-0.256
TAGCCCTA	-0.149
GGTATTGA	0.00996
AAGGTTCT	-0.189
ACGACCGC	0.041
CGGTGACA	0.399
AAGACATA	0.103
ACATCTGA	-0.0545
GATTGGTA	0.109
GATGGGCA	-0.0389
TACACGAA	0.337
AAGATAAC	0.171
CCACCGTA	0.341
CCGTATGC	0.0398
ACGAAGAT	0.284
GAGCCTAC	-0.171

Sequence	PBM E-score
GTATATGA	0.12
GCTAGTAC	0.0984
GCTCGTGA	0.0759
GCGTGACA	0.369
AAGATCGG	-0.163
AGGTGACG	0.0988
ATATGGTG	0.0579
CTTACGTA	0.212
CTACGTCA	0.146
AGCGATAC	0.202
CCGCGACA	0.154
ATTTATCA	0.314
GAATGAGA	0.0436
GCGTGACC	0.108
GGCTGCGA	-0.0617
GGTGATAA	0.404
CCACGCGG	-0.0923
GCCATAGC	-0.055
AAGATCAT	0.289
AGCTGCTC	-0.148
CCGTACCA	0.303
CCTGTCAC	0.149
AATATCGC	0.283
AATAAGCG	-0.0622
GCGCAACA	-0.123

Sequence	PBM E-score
AAGGACAT	0.0941
ATGATAAC	0.339
TTCACGAA	0.267
ATACTTTA	0.094
GCGTGTCA	0.0814
CCTGGCGA	-0.127
AACGGGGC	-0.0372
CGTCGTGA	0.351
ACTGACAA	0.129
CACTTTGC	0.137
AAGACGAA	0.223
GCAGACGA	0.174
AGTCGTCC	0.142
GACGAAAA	0.337
ACGCCAGA	-0.081
ATGATGAC	0.306
GCGACGCA	0.196
CGGAAAGA	-0.131
AACACTAG	0.151
GCGAACTA	-0.0767
CGTGCAAC	0.247
ACACGAAG	0.269
AATGATAC	0.288
AAGTCCCC	-0.149
ACGACATG	0.225

Sequence	PBM E-score
GCCGTTCA	0.156
ACCAAGCT	-0.00876
ACCGATAT	0.0499
GTTACGAA	0.208
CGCCTGAG	-0.0541
CAATGATC	0.31
ATACGCGG	-0.114
CATAAACG	0.22
GTGGACAC	-0.0874
GCCTAGGA	-0.178
CGTACGAA	0.447
CCGCACGC	-0.186
ATATCATA	0.33
CGTATCAA	0.343
CGTCGTAG	0.192
ATCCACAA	-0.138
CCGTATCA	0.28
CACAAAGA	0.0323
AAGTGACA	0.394
AATAAATG	0.149
AGTGACAA	0.439
GATATATA	0.289
GTGTGATA	0.327
ATGTCACC	0.429
TCGTGTCA	0.326

Sequence	PBM E-score
ACATTGAG	-0.169
ATGATACC	0.291
ACTTTGTA	0.0728
GTGCCATA	-0.14
AATCCAGT	0.0412
ACGTATCT	-0.0664
AACAGCTG	-0.0093
ATCGGGTC	-0.0582
CCGCGCAC	-0.209
CGTACGAG	0.343
GTGTACTA	0.165
AACGAAAA	0.103
AAAATCAG	0.193
CTCGTTTC	0.129
ATCACCGG	0.101
ATACGACG	0.341
AGAATGAG	-0.157
AGACGATA	0.27
AACCCTAA	0.00952
GGCTCGAC	-0.0785
ACGAACCC	0.0128
AATATCAC	0.441
AGTGTTTG	-0.0678
ATGATATC	0.362
ACATACGA	0.356

Sequence	PBM E-score
GTACGTAC	-0.0114
ACAACCGG	0.0327
ATATCGGC	0.149
GCATCACC	-0.101
ATCACCGC	0.311
ATCACGAT	0.26
ATCGTCGA	0.289
CAAATGAC	0.144
GATGATAA	0.36
GATGACGA	0.265
ACCGTATA	0.384
ACGTCGTA	0.228
ACACGGCG	0.305
ATACGAAT	0.275
CGACGGCG	0.171
TACAGCTA	-0.41
CGGATAGA	0.147
ACCTCACC	-0.0217
AATGATGG	0.0838
GTCGTGCA	0.374
CGACGGTC	0.173
CCGTAGAC	0.0491
